Compound activity as filed in PubChem.
In the library only some 0.34% were active in any assay of this set; here they are far more common.
miR-21 act: qHTS Assay for Modulators of miRNAs and/orActivators of miR-21 | HeLa miR-21 FLuc reporter, luciferase, 48 h | Potency, µM (highest dose often 38.3 µM), most hits filed as activators | 340,000 tested, under 10 active;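 note: miR-21 action dims this reporter so a rising signal means less miR-21 action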
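HeLa cells stably expressing CMV-driven firefly luciferase with a downstream miR-21 binding sequence, endogenously expressing miR-21, were treated with titrations (up to about 40uM final) for 48 hours at 37 degree Celsius. Luciferase luminescence was read after lysis.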
Vif-A3F inh: qHTS for Inhibitors of Vif-A3F Interactions: qHTS; HeLa A3F-eYFP + Vif (tagged APOBEC3F with the HIV-1 protein that degrades it), YFP fluorescence increase; Potency, µM (doses to about 46.1 µM); 390,000 compounds, 0.2% hits; AID 602313, 2012; note: nearly all actives have a fitted effect of over 65% in size
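HeLa cells stably expressing A3F-eYFP plus Vif, plated and incubated overnight at 37 deg C, then exposed to compounds overnight at 37 deg C. Blocked degradation read as raised yellow fluorescence (Ex 488/Em 500-530).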
Epigenetic derep: Quantitative High-Throughput Screen for Regulators of Epigenetic Control; Potency, µM (titrated, usually from 53.9 µM), usual class: activators; 280,000 compounds, 0.2% hits; AID 1865, 2009; murine LDR cells, GFP reporter derepression, 30 h; note: nearly all actives have a fitted effect of over 60% in size
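GFP-positive cell count by laser-scanning cytometry (objects 20–120 um) after 30 h, 37 C compound exposure of murine LDR cells; reporter is CMV-GFP integrated at a silenced locus, inducible by HDAC or DNMT inhibitors.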
Vif-A3G inh: qHTS for Inhibitors of Vif-A3G Interactions: qHTS | DNA dC->dU-editing enzyme APOBEC-3G (Homo sapiens), Q9HC16 | HeLa A3G-eYFP + Vif (tagged APOBEC3G with the HIV-1 protein that degrades it), YFP fluorescence, overnight | Potency, µM (top dose mostly 46.1 µM), actives largely listed as inhibitors | 410,000 compounds, 0.076% hits; note: nearly all actives have a fitted effect of over 60% in size
Target sequence (Q9HC16 whole entry, looked up): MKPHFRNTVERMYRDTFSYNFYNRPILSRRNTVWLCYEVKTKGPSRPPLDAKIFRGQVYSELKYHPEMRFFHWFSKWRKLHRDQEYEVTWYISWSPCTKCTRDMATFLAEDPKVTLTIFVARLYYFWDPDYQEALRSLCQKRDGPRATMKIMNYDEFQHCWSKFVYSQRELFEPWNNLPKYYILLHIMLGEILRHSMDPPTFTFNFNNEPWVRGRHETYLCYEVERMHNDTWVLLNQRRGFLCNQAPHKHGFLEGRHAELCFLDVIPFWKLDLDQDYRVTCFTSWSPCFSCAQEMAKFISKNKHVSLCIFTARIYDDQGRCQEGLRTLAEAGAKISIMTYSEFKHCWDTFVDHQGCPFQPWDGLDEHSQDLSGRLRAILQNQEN
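Read-out is eYFP fluorescence (Ex 488/Em 500-530) from Vif-expressing HeLa A3G-eYFP cells; more signal means A3G escaped Vif-mediated degradation. Cells plated overnight, compound pinned in, incubated overnight at 37 deg C.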
Parental c127i: Parental Cell Counter Screen Assay for Epigenetic Modulators: Hit Validation; shares compounds with Epigenetic derep; mouse c127i parental cells, fluorescent cell count, 30 h; Potency, µM, usual class: activators; 60 compounds, 20% hits
HCC4017 viab: HCC4017 Cell Viability Secondary Assay for qHTS Assay for Epigenetic Modulators | Potency, µM (series often up to 46.1 µM), hits mostly cytotoxic | HCC4017 NSCLC viability, CellTiter-Glo ATP luminescence, 72 h | 45 compounds, 30% hits | shares compounds with Epigenetic derep
H358 viab: H358 Cell Viability Secondary Assay for qHTS Assay for Epigenetic Modulators: Round 2; shares compounds with Epigenetic derep; H358 NSCLC viability, ATP luminescence, 72 h; Potency, µM (series often up to 46.1 µM), hits mostly cytotoxic; 45 compounds, 30% hits
Of the large screens only hits and unclear results are named; the others gave an inactive call (follow-up assays come after a bar, where shown). Calls come from the whole dose curve; as a rule, active = well fitted curve in the direction sought with a large enough effect; inconclusive = small, poorly fitted or top-dose-only effect, or another doubt; inactive = no such curve, though single readings can be large; an effect the other way counts as inactive or inconclusive.

CCCCN1CCc2nc(N3CCN(c4ncccn4)CC3)ncc2C1	none (no result: Vif-A3F inh, Vif-A3G inh)
CN(C)S(=O)(=O)c1cccc(NC(=S)N/N=C/c2ccco2)c1	Epigenetic derep 3.5µM | Parental c127i inactive | HCC4017 viab inactive | H358 viab inactive
O=C(NCCc1ccc(Cl)cc1)c1ccc(CSCc2ccccc2Cl)o1	none
O=C(Cn1c(=O)n(Cc2ccc(F)cc2)c(=O)c2sc3ccccc3c21)Nc1ccc(F)cc1F	Epigenetic derep inconclusive | Parental c127i inactive
CCOn1c(=O)c[n+]([O-])c2ccccc21	Vif-A3F inh inconclusive, Epigenetic derep 10µM, Vif-A3G inh inconclusive | Parental c127i inactive | HCC4017 viab inactive | H358 viab inactive
O=C(N/N=C/c1ccccn1)c1cc(-c2ccc(Br)cc2)nc2ccccc12	Epigenetic derep inconclusive
CC1=NN(c2nc3ccccc3[nH]2)C(=O)C1Cc1ccccc1 (stereo not given)	miR-21 act inconclusive, Vif-A3F inh inconclusive, Epigenetic derep inconclusive, Vif-A3G inh inconclusive | Parental c127i inactive | HCC4017 viab 4.4µM | H358 viab 7.9µM
O=c1c[n+]([O-])c2ccccc2n1OCc1ccccn1	Epigenetic derep inconclusive, Vif-A3G inh inconclusive
O=C(CC(c1cccs1)N1Cc2ccccc2C1=O)Nc1ccc(F)cc1 (stereo not given)	none
Oc1[nH]c2ccccc2c1N=Nc1ccccn1	none (no result: miR-21 act, Epigenetic derep)
CCc1ccc(NC(=O)C2CCC(CNS(=O)(=O)c3ccc4c(c3)CC(C)N4C(C)=O)CC2)cc1 (stereo not given)	Epigenetic derep inconclusive | Parental c127i inactive | HCC4017 viab inconclusive | H358 viab inactive
O=C(N/N=C/c1ccccn1)c1cc(-c2ccc(Cl)cc2)nc2ccccc12	Vif-A3F inh inconclusive, Epigenetic derep 5µM, Vif-A3G inh inconclusive | Parental c127i inactive | HCC4017 viab inconclusive | H358 viab inconclusive
CC(=O)N1c2ccc(S(=O)(=O)NCC3CCC(C(=O)Nc4ccc(F)cc4)CC3)cc2CC1C (stereo not given)	none
Cc1cc(N2CCN(c3ccc([N+](=O)[O-])c4cccnc34)CC2)c2ccccc2n1	Vif-A3F inh 3.5µM, Epigenetic derep 7.1µM, Vif-A3G inh inconclusive | Parental c127i 14µM
Oc1c(N=Nc2ccccn2)ccc2ccccc12	Epigenetic derep 10µM | Parental c127i inactive | HCC4017 viab 2µM | H358 viab 1.3µM
COc1ccc(CN(C(=O)Nc2cccc(Cl)c2)c2ccccn2)cc1OC	none
CCC(=O)N1CCN(c2ccc(NC(=O)c3ccc([N+](=O)[O-])o3)cc2Cl)CC1	Epigenetic derep inconclusive | Parental c127i inactive | HCC4017 viab 2.8µM | H358 viab 1.4µM
COc1ccc2c(C)nc(Nc3nc(-c4ccccc4)cc(=O)[nH]3)nc2c1	Epigenetic derep 3.5µM | Parental c127i inactive | HCC4017 viab 8.9µM | H358 viab 4.4µM
